{
  "source": "paper PMC8384837",
  "about": "“Expanding the binding specificity for RNA recognition by a PUF domain”",
  "experiment_in_all_cases": "yeast three-hybrid, YBZ-1, SC-Leu-His + 0.5 mM 3-AT, 4 days",
  "conditions_in_all_cases": "tags: N-Gal4 AD-HA kept; label: inside an RPR1-promoter hybrid RNA with tandem MS2 sites; ssRNA",
  "key": {"[1]": {"biological_target": "PUM1 PUF domain R4-SHP (Homo sapiens, UniProt Q14671 828-1176, N971S;Q975P)", "outline": "(§1)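 A centromeric plasmid in strain YBZ-1 co-expressed Pumilio-1 PUF domain libraries, randomized at the three base-contacting residues of each repeat, with matching RNA elements; the strain carries a LexA–MS2 coat fusion and a HIS3 reporter. After four days on SC-Leu (input) or SC-Leu-His + 0.5 mM 3-AT (selection), the repeat regions were PCR-amplified and Illumina-sequenced. The interaction score is the log change in variant frequency from input to selection, using log2 and a pseudocount of 1 where absent.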"}, "[2]": {"biological_target": "PUM1 PUF domain R4-SRY (Homo sapiens, UniProt Q14671 828-1176, N971S;H972R;Q975Y)", "outline": "as §1"}, "[3]": {"biological_target": "PUM1 PUF domain R3-YRR (Homo sapiens, UniProt Q14671 828-1176, C935Y;Q939R)", "outline": "as §1"}, "[4]": {"biological_target": "PUM1 PUF domain R3-SCD (Homo sapiens, UniProt Q14671 828-1176, C935S;R936C;Q939D)", "outline": "as §1"}, "[5]": {"biological_target": "PUM1 PUF domain R3-LNG (Homo sapiens, UniProt Q14671 828-1176, C935L;R936N;Q939G)", "outline": "as §1"}, "[6]": {"biological_target": "PUM1 PUF domain R3-FRC (Homo sapiens, UniProt Q14671 828-1176, C935F;Q939C)", "outline": "as §1"}, "[7]": {"biological_target": "PUM1 PUF domain R8-CFK (Homo sapiens, UniProt Q14671 828-1176, N1122C;Y1123F;Q1126K)", "outline": "as §1"}, "[8]": {"biological_target": "PUM1 PUF domain R8-PWR (Homo sapiens, UniProt Q14671 828-1176, N1122P;Y1123W;Q1126R)", "outline": "as §1"}, "[9]": {"biological_target": "PUM1 PUF domain R8-KHY (Homo sapiens, UniProt Q14671 828-1176, N1122K;Y1123H;Q1126Y)", "outline": "as §1"}, "[10]": {"biological_target": "PUM1 PUF domain R3-DRQ (Homo sapiens, UniProt Q14671 828-1176, C935D)", "outline": "as §1"}},
  "data": [
    {"sequence": "GGCUAGAACUAGUGGAUCCCCCGGCGCCCGGCGGCUCGAGCCCGGGUAAGUGUACAUAGUCUGCAUGCCGCCGGGCGCCAUGCCUGCAGGUCGACUCUAGAAAACAUG", "values": [
      {"measurement": "binding signal", "setting": "[1]", "value": "5.25 log2 enrichment (interaction score)"}
    ]},
    {"sequence": "GGCUAGAACUAGUGGAUCCCCCGGCGCCCGGCGGCUCGAGCCCGGGUAAGUGUAUAUAGUCUGCAUGCCGCCGGGCGCCAUGCCUGCAGGUCGACUCUAGAAAACAUG", "values": [
      {"measurement": "binding signal", "setting": "[2]", "value": "0.46 log2 enrichment (interaction score)"},
      {"measurement": "binding signal", "setting": "[1]", "value": "5.36 log2 enrichment (interaction score)"}
    ]},
    {"sequence": "GGCUAGAACUAGUGGAUCCCCCGGCGCCCGGCGGCUCGAGCCCGGGUAAGUGUAAGUAGUCUGCAUGCCGCCGGGCGCCAUGCCUGCAGGUCGACUCUAGAAAACAUG", "values": [
      {"measurement": "binding signal", "setting": "[3]", "value": "4.01 log2 enrichment (interaction score)"},
      {"measurement": "binding signal", "setting": "[4]", "value": "5.61 log2 enrichment (interaction score)"},
      {"measurement": "binding signal", "setting": "[5]", "value": "3.21 log2 enrichment (interaction score)"},
      {"measurement": "binding signal", "setting": "[6]", "value": "4.65 log2 enrichment (interaction score)"}
    ]},
    {"sequence": "GGCUAGAACUAGUGGAUCCCCCGGCGCCCGGCGGCUCGAGCCCGGGUAAGUGUAAUUAGUCUGCAUGCCGCCGGGCGCCAUGCCUGCAGGUCGACUCUAGAAAACAUG", "values": [
      {"measurement": "binding signal", "setting": "[3]", "value": "0.22 log2 enrichment (interaction score)"},
      {"measurement": "binding signal", "setting": "[5]", "value": "1.7 log2 enrichment (interaction score)"}
    ]},
    {"sequence": "GGCUAGAACUAGUGGAUCCCCCGGCGCCCGGCGGCUCGAGCCCGGGUAAGCGUAAAUAGUCUGCAUGCCGCCGGGCGCCAUGCCUGCAGGUCGACUCUAGAAAACAUG", "values": [
      {"measurement": "binding signal", "setting": "[7]", "value": "4.21 log2 enrichment (interaction score)"},
      {"measurement": "binding signal", "setting": "[8]", "value": "4.3 log2 enrichment (interaction score)"},
      {"measurement": "binding signal", "setting": "[9]", "value": "4.22 log2 enrichment (interaction score)"}
    ]},
    {"sequence": "GGCUAGAACUAGUGGAUCCCCCGGCGCCCGGCGGCUCGAGCCCGGGUAAGUGUAAAUAGUCUGCAUGCCGCCGGGCGCCAUGCCUGCAGGUCGACUCUAGAAAACAUG", "values": [
      {"measurement": "binding signal", "setting": "[10]", "value": "4.43 log2 enrichment (interaction score)"},
      {"measurement": "binding signal", "setting": "[2]", "value": "5.27 log2 enrichment (interaction score)"},
      {"measurement": "binding signal", "setting": "[8]", "value": "4.27 log2 enrichment (interaction score)"}
    ]}
  ]
}
